Our source for the growth inhibition values is PubChem BioAssay (NCI).

Assay [1] can be described thus: NCI Yeast Anticancer Drug Screen. Data for the rad50 strain (AID 155).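 Note: 0% = growth of vehicle-only cultures of the same strain.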 The settings on record: S. cerevisiae rad50 strain growth inhibition; at 50.0 µM; hits give high values. The method in brief: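 Yeast carrying a defined DNA repair defect were exposed to test compounds, and growth was compared with vehicle-treated controls to give percent inhibition.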
Assay [2] in a line: NCI Yeast Anticancer Drug Screen. Data for the mec2-1 strain (AID 157). The following applies: S. cerevisiae mec2-1 strain, at 50.0 µM, hits give high values. The method, boiled down: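 mec2-1 yeast strain, carrying an alteration in DNA damage repair or cell cycle control, was exposed to compounds; growth inhibition was measured relative to vehicle-treated controls.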
The nature of assay [3]: NCI Yeast Anticancer Drug Screen. Data for the sgs1 mgt1 strain (AID 161).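 Note: 0% = growth of cultures given vehicle only.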 The following applies: S. cerevisiae sgs1 mgt1 strain, at 50.0 µM, hits give high values. The method in brief: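 Compounds are added to genetically altered yeast, and growth is compared with cultures given vehicle alone to give percent inhibition.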
Assay [4] in a line: NCI Yeast Anticancer Drug Screen. Data for the cln2 rad14 strain (AID 165).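 Note: 0% = growth equal to vehicle treated cultures.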 The settings on record: S. cerevisiae cln2 rad14 strain, at 50.0 µM, hits give high values. The method in brief: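 Yeast carrying cln2 and rad14 alterations (cell cycle control and DNA damage repair) were exposed to compounds. Growth inhibition was measured against vehicle-treated controls.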
Assay [5] is described as follows: NCI Yeast Anticancer Drug Screen. Data for the bub3 strain (AID 167). The following applies: S. cerevisiae bub3 mutant strain, at 50.0 µM, hits give high values. The method, boiled down: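 Compounds were applied to a genetically altered yeast strain carrying a cell-cycle control defect. Growth inhibition was scored against vehicle-treated controls.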
The nature of assay [6]: NCI Yeast Anticancer Drug Screen. Data for the mlh1 rad18 strain (AID 175). The following applies: S. cerevisiae mlh1 rad18 strain growth inhibition; at 50.0 µM; hits give high values. The method, boiled down:
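Growth inhibition of the yeast strain was measured after compound exposure and expressed relative to vehicle-treated controls. The strain carries defined defects in DNA damage repair.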

SMILES strings stand for the structures. This is part of a sample that, as a whole, favours compounds with a hit. Of some 79,000 tested, about 15% had one in any assay. Values without a mark were called inactive. Active and inactive are the calls of the source. Cut-off read from the data, not from the text of the source: active = growth inhibition above about 70%; inactive = the rest.

Take `CN(/N=C\c1ccc2ccccc2c1)C1=NCCCCN1`: the growth inhibition in assay [1] was -2.05%; in assay [2] it was -5.45%; in assay [3] it was -27.6%; in assay [4] it was -37%; in assay [5], -0.1%; in assay [6] it was 1.6%.

Turning to `C/C(CC/C(C)=N/NC(N)=O)=N/NC(N)=O`, the growth inhibition was 1.7% in assay [1]; -3.5% in assay [2]; -9.85% in assay [3]; 0.55% in assay [4]; 21.9% in assay [5]; -9.2% in assay [6].

Take `CC1=CCC(=O)[C@]2(C)C(CC(=O)O)[C@]3(C)C4=C(C)C(c5ccoc5)C[C@@H]4O[C@@H]3[C@H](O)[C@@H]12` (stereo partly drawn): the growth inhibition was 26.5% in assay [1]; -9.6% in assay [2]; 9.65% in assay [3]; 41% in assay [4]; -1.2% in assay [5]; -67.8% in assay [6].

As for `CN(C)Cc1cc(C(C)(C)C)cc(CNC2CCCCC2)c1O`, the growth inhibition in assay [1] is -2.9%; in assay [2], -6.45%; in assay [3], -26.9%; in assay [4], -6.4%; in assay [5], -24.4%; in assay [6] it was 19.9%.

As to `N#CNC1=NC(N)C(c2nc3ccccc3[nH]2)=C(CCCC(=O)Nc2cccc([N+](=O)[O-])c2)N1` (stereo not drawn), the growth inhibition was 17.1% in assay [1]; 17.1% in assay [2]; 5.45% in assay [3]; 25.9% in assay [4]; 35.9% in assay [5]; 5.65% in assay [6].

For the compound `Cc1ccc(S(=O)(=O)N(C)c2cc(Cl)c(I)cc2Cl)cc1`, the growth inhibition in assay [1] is 38.9%; in assay [2], -5.05%; in assay [3], 8.9%; in assay [4], 0.25%; in assay [5], 25.1%; in assay [6] it was 5.2%.

Consider `CC(=NC1CCCCC1)c1ccccc1O`, for which the growth inhibition in assay [1] was 24.4%; in assay [2], -11.1%; in assay [3], -3.35%; in assay [4], -23.9%; in assay [5] it was 13.6%; in assay [6], 16.8%.

Turning to `CC1CC(C[N+](=O)[O-])CC2(C1)OCCO2` (stereo not drawn), the growth inhibition in assay [1] was -1.5%; in assay [2], -25.3%; in assay [3] it was -28.6%; in assay [4], 5.1%; in assay [5] it was -28.8%; in assay [6] it was -5.15%.

Consider `COc1cccc(-n2cnc3c(=O)[nH]cnc32)c1`, for which the growth inhibition in assay [1] is -18.7%; in assay [2], -13.3%; in assay [3], -10.9%; in assay [4] it was -34.9%; in assay [5], -5.65%; in assay [6], -40%.

Regarding `O=C1NC(=S)S/C1=C\c1ccncc1`, the growth inhibition is 12.4% in assay [1]; -7.4% in assay [2]; -10.4% in assay [3]; 0.9% in assay [4]; 0.05% in assay [5]; -19.1% in assay [6].

For the compound `CN1CC2=C(NC(=S)NC2c2ccccc2)/C(=C/c2ccccc2)C1` (stereo not drawn), the growth inhibition in assay [1] was -14.5%; in assay [2] it was -8.75%; in assay [3] it was 5.65%; in assay [4], 6.8%; in assay [5], 22.4%; in assay [6] it was -13.2%.

Consider `CC(C)CNC(=S)N/N=C/C=C/c1ccc([N+](=O)[O-])cc1`, for which the growth inhibition in assay [1] is 4.2%; in assay [2] it was 10.4%; in assay [3], 23.4%; in assay [4], -16.7%; in assay [5], 2.7%; in assay [6] it was 23.3%.

Regarding `S=C(Oc1ccccc1)Oc1ccc2ccccc2c1`, the growth inhibition was 9.7% in assay [1]; -6.8% in assay [2]; -9.7% in assay [3]; -6.55% in assay [4]; 15.3% in assay [5]; -11.6% in assay [6].

For `BrCCCC1OCCO1`, the growth inhibition in assay [1] was 93.8% (active); in assay [2], 53%; in assay [3], 85.8% (active); in assay [4], 43.5%; in assay [5] it was 73.4% (active); in assay [6] it was 60.2%.

With `OCC1OC(O)C(CO)OC1O` (stereo not drawn), the growth inhibition in assay [1] was 16.1%; in assay [2], -5.2%; in assay [3], 3.7%; in assay [4] it was 40.2%; in assay [5] it was 22.2%; in assay [6] it was -5.2%.

On to `CC1(C)N=C(N)NC(Nc2ccccc2)=N1`, for which the growth inhibition in assay [1] is -0.2%; in assay [2], -6.5%; in assay [3], -27.6%; in assay [4], -26.9%; in assay [5] it was -10.8%; in assay [6], -0.05%.

For `Nc1cccnc1NCC(O)c1ccccc1` (stereo not drawn), the growth inhibition in assay [1] was 1.9%; in assay [2], -13.7%; in assay [3], -9.45%; in assay [4], -12.6%; in assay [5], -11.6%; in assay [6], 10.6%.

For `CCN(CC)CCOC(=O)c1c(C)c(C)cc(C)c1C`, the growth inhibition is -17.4% in assay [1]; -5.45% in assay [2]; -6.45% in assay [3]; -29.5% in assay [4]; -8.3% in assay [5]; -7.7% in assay [6].

For the compound `CCN(CC)S(=O)(=O)c1ccc(S(C)(=O)=O)cc1`, the growth inhibition was -19.8% in assay [1]; -10.9% in assay [2]; -8.05% in assay [3]; -60.1% in assay [4]; 8.35% in assay [5]; -14.2% in assay [6].

Regarding `CCOC(=O)c1nc2ccc(C(F)(F)F)cc2nc1NCc1ccc(OC)c(OC)c1`, the growth inhibition is 5.7% in assay [1]; 6.65% in assay [2]; -28% in assay [3]; -13.1% in assay [4]; -23.5% in assay [5]; -24.8% in assay [6].

On to `CC(=O)NC(Cc1ccccc1)C(=O)NN` (stereo not drawn), for which the growth inhibition in assay [1] was 7.15%; in assay [2], -8.3%; in assay [3] it was -11.2%; in assay [4], -0.35%; in assay [5], -6.55%; in assay [6], -22.3%.

`CCOCCOCCOC(C)Oc1ccc(Cl)cc1` (stereo not drawn): the growth inhibition was 4.05% in assay [1]; 8.4% in assay [2]; -9.05% in assay [3]; 10.7% in assay [4]; 6.15% in assay [5]; 9.55% in assay [6].

Turning to `Nc1cnccc1NCC(O)c1ccccc1` (stereo not drawn), the growth inhibition in assay [1] was 9.95%; in assay [2], -5.9%; in assay [3], -6.65%; in assay [4], -15.6%; in assay [5], -1.5%; in assay [6] it was -8.6%.

In the case of `CCCCCCCCCC(O)CO` (stereo not drawn), the growth inhibition in assay [1] is -20.6%; in assay [2], -20.7%; in assay [3] it was -23.8%; in assay [4] it was 6.4%; in assay [5] it was -10.6%; in assay [6], -5.95%.

Consider `COC(=O)c1c(C(=O)Nc2ccc(Cl)cc2)c(C)n(NC(N)=O)c1C`, for which the growth inhibition is -6.45% in assay [1]; 8.8% in assay [2]; 6.9% in assay [3]; -45.5% in assay [4]; 1.15% in assay [5]; 3.95% in assay [6].

On to `CC(C)(C)Oc1cc(F)c(C(C)(C)C)cc1C(C)(C)C`, for which the growth inhibition in assay [1] is -4%; in assay [2], -7.4%; in assay [3], -2.4%; in assay [4], 8.75%; in assay [5] it was 0.05%; in assay [6], 10.7%.

With `CCOC(=O)NN(C(=O)OCC)C(=C(C1=CCCCC1)N1CCOCC1)N(NC(=O)OCC)C(=O)OCC`, the growth inhibition in assay [1] was -14.4%; in assay [2] it was 4.25%; in assay [3], 3.3%; in assay [4] it was 1.9%; in assay [5] it was -4.8%; in assay [6], -6.5%.

Consider `C/C(=N\NS(=O)(=O)c1ccc(C)cc1)c1c(C)noc1C`, for which the growth inhibition is -13.4% in assay [1]; 7.55% in assay [2]; 13.3% in assay [3]; 3.85% in assay [4]; 6.3% in assay [5]; 13.3% in assay [6].

In the case of `Cc1ccc(Nc2nc(=O)[nH]c(=O)[nH]2)cc1N`, the growth inhibition is -11.7% in assay [1]; 1.65% in assay [2]; 20.3% in assay [3]; 11.7% in assay [4]; 27.1% in assay [5]; -54.5% in assay [6].

For the compound `CC(=O)Nc1ccc(/C=N/NC(=O)c2ccc(O)cc2)cc1`, the growth inhibition in assay [1] was 1.7%; in assay [2], 9.55%; in assay [3] it was -2%; in assay [4] it was 4.15%; in assay [5] it was 2.35%; in assay [6] it was 0.9%.

In the case of `Cc1cc(Cl)ccc1N=NC(=O)NNc1ccc(Cl)cc1C`, the growth inhibition in assay [1] is 35.2%; in assay [2] it was -15.2%; in assay [3] it was -7.05%; in assay [4], -21.9%; in assay [5], -7.2%; in assay [6], -19.5%.

As to `ClC1=C(Cl)C2(Cl)C=CC1(Cl)C2`, the growth inhibition in assay [1] was 4.05%; in assay [2], -3.05%; in assay [3], 4%; in assay [4], -14.2%; in assay [5], 1.9%; in assay [6] it was 6.6%.

As for `NCCCNCCCCNC(=O)C(O)NC(=O)CCCCCCN=C(N)N` (stereo not drawn), the growth inhibition in assay [1] was -2.7%; in assay [2], -11.2%; in assay [3] it was -2.05%; in assay [4] it was 11.4%; in assay [5], 3.4%; in assay [6], -1.6%.

Take `CCOC(=O)[C@H](Cc1ccccc1)NC(=O)c1nc[nH]c1[N+](=O)[O-]`: the growth inhibition in assay [1] was -10.1%; in assay [2] it was -9.25%; in assay [3], -31.1%; in assay [4] it was 5.6%; in assay [5] it was 1.2%; in assay [6] it was -34%.

With `CCOc1ccc(NC=O)cc1`, the growth inhibition is 0.75% in assay [1]; 8.45% in assay [2]; 5.2% in assay [3]; -3.55% in assay [4]; 18.5% in assay [5]; -11.3% in assay [6].

Take `O=c1oc2ccccc2c2ccccc12`: the growth inhibition in assay [1] is -2.8%; in assay [2], -9.55%; in assay [3], -16.5%; in assay [4], -5.95%; in assay [5], 1.25%; in assay [6] it was -7.8%.

As for `CC(=O)Nc1ccc(S(=O)(=O)c2ccc(NC(C)=O)cc2)cc1`, the growth inhibition was -10.6% in assay [1]; -10.1% in assay [2]; -48.5% in assay [3]; -6.2% in assay [4]; -26.5% in assay [5]; -40.8% in assay [6].

Turning to `O=C(O)c1cc(/C=C/c2cc(O)ccc2O)ccc1O`, the growth inhibition is -14.7% in assay [1]; -21.8% in assay [2]; -24.8% in assay [3]; -2.05% in assay [4]; -33.4% in assay [5]; -39.6% in assay [6].
